# Assay results: the supplement of paper PMC6555819
# What was measured:
# Experiment in all cases: PBM binding z-score (relative to random genomic background probes); higher = stronger binding; sequences stand for … in GC…GCGATTGACAGCGTAGAATGAAGG
# [1] = system: FXR:RXRa (NR concentration 270 nM, RXRa partner concentration 90 nM)
# Outline: (§1)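 Regression normalization was applied to scanned fluorescence from custom Agilent 4×180K protein-binding microarrays. Before scanning, arrays were incubated 1 h with ligand-free nuclear receptor dimers, and binding was detected with antibodies against each partner (one per run). Binding z-scores use the random background probes as reference.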
# [2] = system: LXRa:RXRa (NR concentration 270 nM, RXRa partner concentration 90 nM)
# Outline: as §1
# [3] = system: LXRa homodimer (NR concentration 270 nM)
# Outline: as §1
# [4] = system: LXRb:RXRa (NR concentration 270 nM, RXRa partner concentration 90 nM)
# Outline: as §1
# [5] = system: LXRb homodimer (NR concentration 270 nM)
# Outline: as §1
# [6] = system: PPARa:RXRa (NR concentration 270 nM, RXRa partner concentration 90 nM)
# Outline: as §1
# [7] = system: PPARg:RXRa (NR concentration 180 nM, RXRa partner concentration 90 nM)
# Outline: as §1
# [8] = system: PPARg:RXRa 270nM:90nM, anti-RXR (NR concentration 270 nM, RXRa partner concentration 90 nM)
# Outline: as §1
# [9] = system: PPARg:RXRa 30nM:10nM, anti-RXR (NR concentration 30 nM, RXRa partner concentration 10 nM)
# Outline: as §1
# [10] = system: PPARg:RXRa 90nM:30nM, anti-RXR (NR concentration 90 nM, RXRa partner concentration 30 nM)
# Outline: as §1
Sequence,PBM binding z-score [1],PBM binding z-score [2],PBM binding z-score [3],PBM binding z-score [4],PBM binding z-score [5],PBM binding z-score [6],PBM binding z-score [7],PBM binding z-score [8],PBM binding z-score [9],PBM binding z-score [10]
CGATCTAGGTCAAGGACAGTGAATCTCCGCACGC,3.25,2.07,0.0913,1.3,-0.135,4.43,7.27,5.87,3.68,5.55
AGTCAAAGTTCAATAGGTAACGTAAGATTCAGCT,5.27,5.09,3.45,3.08,1.59,4.37,5.82,5.74,2.88,4.97
AATACAGGGTCACTAGGCCAGACTAGGTACGAAT,6.12,5.24,0.88,3.8,0.693,5.84,7.65,6.41,3.21,5.35
CGTCCAAGGTCATAGGAGGTCAGTAAAGACAGAT,7.75,7.7,5.05,6.36,1.18,5.96,5.82,6.05,2.41,4.8
TGTCAAAGTTCAAAGGTAAAGTAAGTATCCACAC,7.42,6.49,3.99,4.8,1.68,5.87,8.7,7.81,5.23,7.51
TAGCCTAGGTCATGCAGGGGCCAGTATAGAAAGC,3.95,3.15,-0.0993,2.24,-0.427,3.56,2.28,2.44,0.917,1.5
TTACCAAGGTGAGCTGAGGCCGTTGATCCAACTC,0.053,-0.536,-0.916,-0.569,-1.39,0.236,-0.296,-0.253,-0.438,-0.329
CTGACTGGGGCAGAAAGGTTACCATACCATCCGG,0.933,1.01,0.207,1.5,-0.293,2.65,2.32,3,1.18,2.35
ATCTATAGGTAAAGATAGTTCAGTGAATGCAAAT,0.466,5.29,0.591,1.55,0.423,0.82,1.09,0.484,0.425,0.604
TGAATGAGGTTAAAGATCAAGGAACGTGGCGTCG,3.35,2.61,-0.438,1.96,0.0283,4.79,6.53,6.53,5.25,6.93
AGAACGAGGGCAATGAGTTGATACCACGGGTGGC,0.296,0.211,-0.493,-0.174,-0.279,1.36,1.5,0.94,-0.0193,0.369
TAGCCTAGGTCATTGGGCCAGTACAGTACGCATC,4.4,3.61,1.04,2.35,0.354,3.83,3.38,3.78,0.72,2.63
CCTAGTAGGCCAATCTGGGTCACTCAAGGCTTGA,0.701,1.69,-0.399,1.2,-0.38,3.58,3.41,3.08,0.257,2.26
TGTATTAGTTGATTAGGGCAACCGAAACAGCGGA,0.242,0.0777,0.397,0.234,1.3,0.484,0.304,0.782,0.748,0.794
CAAACTAGGTCAGAGAGGTCAAAGTCCGTGCGTA,6.28,6.16,6.8,5.36,1.48,6.07,8.4,7.06,4.96,7.01
GCTAGCAGGCCATTTGGCTCACTCAATGACGGGC,-0.798,-0.75,-0.83,-1.31,-1.31,-0.645,0.277,-0.576,-0.918,-0.656
CAGACTAGGTCAAGGTCAAAGTCGGTTTGTGCCA,6.13,5.42,3.5,4.36,0.864,5.62,7.72,7.03,5.17,6.78
TCTGCTAGGTCAACGACGGTCAGCTAATCTGCTA,3.49,4.34,0.203,1.97,0.156,3.28,2.09,2.97,1.76,2.26
TGTATTAGTTGAAGGGCAACCGACGAGTCCGTTT,0.551,0.588,0.228,0.491,0.587,0.462,0.102,0.95,0.864,0.871
CCAGACAGGTGAAAGGTAACTGAGTCTGGTACGC,0.744,0.866,-0.565,0.528,-0.541,3.52,6.16,6.38,4.81,5.99
ATCGAAAGGTCGAGGTGAATATAGAGAAAGGGAA,4.19,3.5,0.21,2.79,0.889,4.65,3.91,3.97,1.51,2.95
AGAACGAGGGCACGCTGAGTTGATATCAGAGTAG,0.635,0.337,-0.489,-0.0642,-0.77,2.02,2.14,1.79,0.489,1.22

Sequence,PBM binding z-score [1],PBM binding z-score [2],PBM binding z-score [3],PBM binding z-score [4],PBM binding z-score [5],PBM binding z-score [6],PBM binding z-score [7],PBM binding z-score [8],PBM binding z-score [9],PBM binding z-score [10]
ATCTCGAGGTAACAAGTTCAGTGAAAGAGAGGAC,0.617,0.888,0.333,0.61,0.253,1.51,0.717,0.867,-0.0837,0.456
GCGCCTGGGGCATCAGCAGGTTACCATAACTTAA,-0.344,-0.299,-0.446,0.294,-1.19,0.454,0.0238,-0.488,-0.952,-0.927
TAGCCTAGGTCAGATCGGGCCATTATACGCTATA,2.53,1.3,-0.125,1.07,-0.132,1.55,0.711,0.523,-0.272,0.0184
TCGAGTAGGTTAGGGGCATTTAGAATGGCGTCGA,0.425,0.611,-0.123,0.871,0.134,1.37,0.729,2.07,1.37,1.68
ACTCGGAGGACCAAGGTCAGAGCTACGCCAGTGA,1.21,0.987,-0.312,0.779,-0.603,1.79,0.947,1.31,0.277,0.773
ACTAGCAGGCCAAGGGTCACCCAAGATTAGTCCG,3.24,2.98,0.036,2.76,-0.624,5.01,8.49,7.88,6.88,9.09
ATATGTACGTTAGCTGGGGTCATTCAGACTAGGC,3.94,3.99,2.29,4.39,1.42,4.07,1.74,2.27,0.566,1.33
AGAATGAGGTAACCAAAGATCAGGGAAACGCTTG,-0.0845,3.81,-0.311,0.439,-0.22,1.21,1.15,0.888,0.575,0.541
AGTTAAAGTTCATCTAGGTAACGTAAGATATGCT,6.36,6.33,5.76,3.75,2.33,4.67,4.77,4.99,2,4.03
TCTGCTAGGTCAACTATGGTCAGCTAATCTGCTA,4.09,3.35,0.302,2.35,0.258,3.65,2.72,3.29,2.15,2.81
GCTGCTAGGTCAACTGATGATCAGCTAAAGCTCG,3.88,2.96,-0.334,2.02,0.0909,3.68,2.88,3.19,0.694,2.07
CAAACTAGGACACGAAAGGTCAAAGTCGAATGAC,5.33,5.73,6.38,5.43,1.98,5.8,6.54,6.27,3.92,5.63
TCTGCTAGGTCAGTTGGTCAGCGAACGAGCTGCC,1.05,0.587,-0.495,0.166,0.433,1.57,0.47,1.87,1.06,1.38
CCTGCTAGATCATGGTCAGCTAATCTACAGTATG,-0.747,-0.678,-0.68,-0.476,-0.922,-0.672,0.0409,-0.513,-0.306,-0.269
CGAACTAGGTCATTGATAGGACAGTGAATAGTAA,3.4,2.63,0.471,1.82,-0.194,4.38,7.14,5.99,3.25,5.56
GCGACTGGGGCATCAGGAGGTTACCATAACTTAA,0.0636,0.325,0.0698,0.842,-1.05,1.7,1.35,1.26,0.00065,0.599
TCTGCTAGGTCAGTTGGTGAGCTAACGAGCTGCC,0.898,0.467,-0.796,-0.0479,0.264,0.853,-0.0831,1.38,1.18,1.13
ATCGAAAGGTCGTGAGCTGAGTATACAGAAAGGC,4.79,3.91,0.0249,3.03,0.117,4.86,3.35,4,1.23,2.6
GGAACGAGGGCTAGTTGATAGCAGAGTTTGATGG,-0.569,-0.717,-0.679,-0.908,-0.992,-0.745,0.203,-0.227,-0.133,-0.567
TGAATGAGGTTATAAGATCAGGGCACGTTGCAAA,1.49,1.49,0.117,1.32,0.0684,2.9,1.62,1.95,0.914,1.63
GCGACTGGTGCAAAGCAGGTTACCATAAGGTTGG,-0.455,-0.431,-0.586,-0.35,-0.861,0.293,0.344,-0.0216,-0.591,-0.439
TTACTAAGGTGAAGGTCGTTGATCCCTCTGTAGA,3.06,2.12,0.0636,2.08,-0.257,3.76,5.8,6.91,5.91,7.51
